V-ATPase pHluor: regulators of yeast V-ATPase proton transport | S. cerevisiae, pHLuorin cytosolic pH fluorescence | response, % at 10 µM | AID 504577 | 0.37% of 350,000 active; in the data active = response mostly above about 7.3%, no sharp cut-off; inactive = mostly below about 5.4%; also: actives read high
TIM10 inh: growth inhibitors of TIM10 yeast strain; S. cerevisiae TIM10 strain growth, BacTiter-Glo luminescence, 24 h; 1.4% of 330,000 active; inhibition, % at 10 µM; AID 463195;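 active = inhibition of 40% or more at the single tested concentration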;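 also: wild-type TIM10 isogenic control strain grown at permissive 25 °C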
tim10-1 inh: inhibits growth of tim10-1 mutant yeast. 2.2% of 330,000 active. S. cerevisiae tim10-1 ts strain growth, BacTiter-Glo, 24 h. inhibition, % at 20 µM. AID 463190;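 active = inhibition of at least 40%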;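 also: mutant grown at 25 °C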
NALP1 yeast inh: blocks the NALP1 inflammasome reconstituted in yeast. inhibition, % at 10 µM. 0.61% of 280,000 active. S. cerevisiae NALP1/ASC/caspase-1 growth, X-gal OD620, 72 h; in the data active = inhibition mostly above about 24%, no sharp cut-off; inactive = mostly below about 32%
tim23-1 inh: growth inhibitors of tim23-1 mutant yeast; S. cerevisiae tim23-1 growth, BacTiter-Glo luminescence, 24 h; inhibition, % at 20 µM; 1.3% of 330,000 active; AID 463212;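 active = growth inhibition of the mutant yeast at or above 50%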;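 also: temperature-sensitive mutant grown at 25 °C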
NLRP3 yeast inh: inhibitors of NALP3 inflammasome in yeast; Yeast reconstituted NLRP3/ASC/caspase-1, beta-gal luminescence, 24 h; 0.39% of 330,000 active; inhibition, % at 10 µM;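 active = inhibition of 50% or more; inactive = inhibition below 50%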
tim10-1 conf: confirmation of tim10-1 mutant yeast growth inhibitors; inhibition, % at 20 µM; AID 463213; shares compounds with tim10-1 inh; S. cerevisiae tim10-1 ts strain growth, BacTiter-Glo, 24 h; 56% of 7,400 active;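 active = inhibition of yeast growth at or above a set limit in either of two repeat tests at 20 µM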;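 also: tim10-1 mutant grown at permissive 25 °C to find synthetic lethal compounds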
Of the large screens only hits and unclear results are named; the others gave an inactive call (follow-up assays come after a bar, where shown). Compounds with a hit are over-represented: about 4.2% of the library has one in this group of screens.

CCn1c(C)c(C)c2cc(C(=O)NCCc3ccco3)ccc21	none
Cc1c(C)n(C)c2ccc(C(=O)Nc3cccc4ccccc34)cc12	tim10-1 inh 42.6 | tim10-1 conf 32.1
c1ccn2cc(C34CC5CC(CC(C5)C3)C4)nc2c1	tim10-1 inh 53 | tim10-1 conf 39
COc1ccc(CNc2cccc3[nH]c(C(F)(F)F)nc23)cc1	tim10-1 inh 43 | tim10-1 conf inactive
Cc1c(NC(=O)/C(C#N)=C/c2ccc(-c3ccc(Cl)c(Cl)c3)o2)c(=O)n(-c2ccccc2)n1C	tim10-1 inh 43 | tim10-1 conf 28
COc1ccc(CNCCC(c2ccc(OC(C)C)cc2)c2ccccc2OC)cc1 (stereo unspecified)	none
Cc1c(/C=N/NC(N)=O)c2ccccn2c1C(=O)c1ccncc1	none
O=C1S/C(=C\c2ccc(N3CCOCC3)o2)C(=O)N1Cc1c(F)cccc1Cl	none
COc1ccc(N(C)S(=O)(=O)c2cccc(C(=O)Nc3ccc(N4CCOCC4)cc3)c2)cc1	none (no result: NALP1 yeast inh)
c1ccc2c(c1)ncc1cccn12	none
CN(CC(=O)Nc1ccc(C#N)cc1)Cc1ccc(Cl)cc1	none
Cc1cc(/C=N/n2cnnc2)c(C)n1-c1ccc(OCc2ccccc2F)cc1	tim10-1 inh 46 | tim10-1 conf inactive
S=c1[nH]c(-c2ccccc2)cn1/N=C/c1ccccc1Br	tim10-1 inh 41.9 | tim10-1 conf inactive
O=C(Oc1ccc(C(=S)N2CCCCC2)cc1)c1ccccc1F	tim10-1 inh 56 | tim10-1 conf inactive
COc1ccccc1NC(=O)N1CCc2[nH]c3ccc(F)cc3c2C1	none
Cc1ccsc1C1NC(=O)c2c(sc3c2CCCC3)N1 (stereo unspecified)	tim10-1 inh 48 | tim10-1 conf 35
COc1ccc(C(=O)N(C)Cc2nc3ccccc3c(=O)[nH]2)cc1S(=O)(=O)N1CCCC1	none (no result: NALP1 yeast inh)
Cc1cc(OC(=O)c2cccc(Br)c2)c([N+](=O)[O-])c(=O)[nH]1	tim10-1 inh 46 | tim10-1 conf inactive
COc1ccccc1NC(=O)Cn1ncc2c1-c1ccccc1OC2	none
Cn1c(=O)c2c(nc(CN3CCN(c4ccccc4)CC3)n2CCCc2ccccc2)n(C)c1=O	tim10-1 inh 43 (no result: V-ATPase pHluor, NALP1 yeast inh) | tim10-1 conf inactive
Cc1ccc(OC(C)C(=O)N=Nc2c(O)[nH]c3ccc([N+](=O)[O-])cc23)cc1 (stereo unspecified)	tim10-1 inh 43.8 | tim10-1 conf inactive
COc1ccccc1C(c1nnnn1CCc1ccccc1)N1CCN(c2ccccc2)CC1 (stereo unspecified)	none
CN1CCN(CCCNC(=O)c2ccc(/C=C3\Oc4ccccc4N(Cc4ccccc4F)C3=O)cc2)CC1	tim10-1 inh 42 | tim10-1 conf inactive
O=C(/C=C/c1cccs1)c1cc(Br)ccc1OC(=O)N1CCOCC1	tim10-1 inh 56 | tim10-1 conf 43
FC(F)(F)c1cc(C(F)(F)F)c2ccc(N3CCN(c4ccc(Cl)cc4)CC3)nc2n1	none
O=C1c2ccccc2CCc2ccccc21	none (no result: TIM10 inh, tim10-1 inh, NALP1 yeast inh, tim23-1 inh, NLRP3 yeast inh)
Cc1ccc(N=Nc2ccc(C)cc2NC(=O)Nc2ccccc2F)cc1	none
CC(=O)Nc1ccc(C(=O)OCc2ccc(F)cc2)cc1	tim10-1 inh 42 | tim10-1 conf inactive

High-throughput results: PubChem BioAssay, several laboratories
